Screening data deposited in PubChem BioAssay by National Center for Advancing Translational Sciences (NCATS).
Shiga toxin inh – blocks Shiga toxin action in Vero cells; inhibition, % at 38.7 µM; hit rate 9.2% among 290,000; Vero cells, Shiga toxin protein synthesis inhibition reporter; in the data active = inhibition mostly above about 28%, no sharp cut-off; inactive = mostly below about 43%
MARV entry inh – inhibitors of Marburg virus binding or cell entry. Potency, µM (highest dose often 37.8 µM), hits mostly inhibitors. Marburg virus pseudotyped entry inhibition, cell reporter. hit rate 1.8% among 300,000; calls by dose curve; tested in HEK293 cells
LASV entry inh – inhibitors of Lassa virus binding or cell entry | AID 540256 | hit rate 1.2% among 300,000 | Potency, µM (series often up to 37.9 µM), most hits filed as inhibitors | Lassa virus pseudotype entry inhibition, cell reporter; calls by dose curve; tested in HEK293 cells; also: nearly all actives have a fitted effect of over 50% in size
CHX counter – counter-screen for Shiga toxin inhibitors: cycloheximide protein synthesis inhibition; hit rate 12% among 300,000; cell reporter, cycloheximide protein synthesis inhibition counterscreen; max response, %; in the data active = max response mostly above about 13%, no sharp cut-off; inactive = mostly below about 14%; also: read at 38.3 µM for the half of the compounds with a filed dose
Hits are given with their value; 0 = inactive; ? = inconclusive; - = no result shown. A selection: hits, their analogues and other compounds. The true share with any hit is near 12%.

SMILES	Shiga toxin inh	MARV entry inh	LASV entry inh	CHX counter
Cc1cc(NC(=O)/C=C/c2ccco2)ccc1NC(=O)c1ccccc1	52.8	0	0	28.6
COc1ccc(-c2c(C)nn3c(-c4ccccc4)cc(C)nc23)cc1OC	-	0	0	-
COc1ccc(C(=O)NC2CCCCCC2)cc1S(=O)(=O)Nc1ccc(Br)cc1	56.4	?	0	17.9
Cc1cc(N/N=C/c2ccccc2)nc(N)n1	50	-	-	20
C/C(N)=C(/C#N)C(=O)COC(=O)c1ccc(C#N)cc1	0	0	-	0
CC(=O)c1cccc(NC(=O)c2cc(-c3cccs3)on2)c1	0	?	0	14
CCOc1ccc(-c2ccc(SCc3ccccn3)nn2)cc1	59	?	0	40
O=S(=O)(Nc1ccc(N2CCCCC2)cc1)c1ccc(F)cc1	51	-	-	13
Fc1cc(Br)ccc1NC(=S)Nc1ccccc1	65	?	0	50
C/C(=N\NC(=O)CCCNc1ccc(C)cc1)c1ccccn1	0	6.51µM	0	0
Cc1nnc(NC(=O)CSc2nc3c(c(=O)n(C)c(=O)n3C)n2C(C)C)s1	0	0	0	0
N#Cc1c(NC(=O)CCCC(=O)O)sc2c1CCCCC2	112	1.2µM	8.2µM	34
Cc1ccc(C)c(COC(=O)c2cc(S(=O)(=O)N3CCCCC3)ccc2N2CCOCC2)c1	-	?	7.1µM	-
Oc1c(C=NCc2ccccc2)sc2ccccc12	91.2	0	0	27.8
N#Cc1ccccc1NC(=O)c1ccc(-c2ccccc2Cl)o1	123	0	0	30
O=C(Nc1ccc(Cl)cc1)c1cc(-c2cccs2)on1	0	-	-	8.3
CC(=O)Nc1ccc(C(=O)Cn2c3[n+](c4c(F)c(F)ccc42)CCCCC3)cc1	0	?	?	0
Cc1ccc(Cn2c(CN3CCC(C(=O)NCC(C)c4ccccc4)CC3)cc3ccccc32)cc1 (stereo not given)	-	-	0	-
Cc1ccc(NCc2ccccc2O)cc1	71.8	0	0	30.4
NNc1nc2sc3c(c2c(=O)n1Cc1ccccc1)CCC3	0	0	0	0
COc1ccc(S(=O)(=O)NCCCC(=O)Nc2ccc(Sc3ccc(N)cc3)cc2)cc1	0	-	-	0
COc1ccc(CNC(=O)C2CC(c3cccc([N+](=O)[O-])c3)=NO2)cc1 (stereo not given)	38	-	-	36
O=C(Nc1ccon1)c1cnc2sccn2c1=O	0	0	0	0
O=C(Nc1ccc(NC(=O)c2cccnc2Cl)cc1)c1cccc(Cl)c1	39.6	0	-	0
Cc1ccc2c(c1)N(C(=O)Nc1cccc3c1CCCC3)CCO2	-	-	0	-
SMILES	Shiga toxin inh	MARV entry inh	LASV entry inh	CHX counter
Cc1ccc(-n2cc(CNCCCn3ccnc3C)c(-c3ccc(F)cc3)n2)cc1	0	?	?	0
CC1CCc2sc(C(=O)OCC(=O)NCc3ccc(F)cc3)cc2C1 (stereo not given)	0	?	?	0
CCC(C)c1ccc(NC(=S)NCc2cccs2)cc1 (stereo not given)	76	0	0	23
Cc1ccc(NC(=O)Cc2ccc(-c3ccccc3)cc2)nc1	0	0	0	0
O=C(Nc1nnc(C2CC2)s1)c1ccco1	107.4	?	0	29.4
CC(C)(C)c1ccc(-c2n[nH]c(=S)n2-c2ccccc2)cc1	0	0	0	0
CCN(CC)C(=O)Cn1c(=O)n(CCCCCC(=O)NCc2ccc(C)cc2)c(=O)c2sccc21	-	0	0	-
CCOC(=O)C1CCC(CN(Cc2ccc(Cl)cc2)S(=O)(=O)c2cccc(Cl)c2C)CC1 (stereo not given)	-	-	0	-
Cc1nn2c(-c3cccc(NC(=O)CN4CCOCC4)c3)nnc2c2ccccc12	-	0	0	-
S=C=Nc1ccccn1	0	-	-	27
COc1cccc(-n2nnnc2SCC(=O)NC2CCCC2)c1	0	0	0	0
COc1ccnc(NCc2ccc(Cl)cc2)c1C#N	56	0	0	27
CC(C)C1C(=O)O[C@@H]2CCN3CC=C(COC(=O)[C@](C)(O)[C@]1(C)O)[C@H]23 (stereo not given in full)	0	-	-	0
Clc1ccc(-c2cn3nc4c(nc3n2)CCCC4)cc1	88	?	0.71µM	37
CCN(C(=O)Cn1c(=O)n(CC2CCC(C(=O)NC)CC2)c(=O)c2sccc21)c1ccccc1 (stereo not given)	-	-	0	-
O=C(O)C1OC(C(=O)O)C(C(=O)O)C1C(=O)O (stereo not given)	-	0	0	-
Clc1ccc(Cn2ccc(C3CC3)n2)cc1	65.9	0	?	31.2
Cc1nnsc1S(=O)(=O)Cc1ccccc1C(F)(F)F	0	0	?	0
C/C(=N\Nc1nc(C(=O)O)cs1)c1ccccc1	0	?	0	23.2
CCN1CCN(Cc2nnc(-c3ccccc3)o2)CC1	0	-	-	0
COc1ccc(NC(=O)N2CCC(C(=O)c3ccc4c(c3)OCCO4)CC2)cc1	0	?	0	20.8
COc1cc(C=C2C(=O)OC(C)(C)OC2=O)cc(Cl)c1OCC(=O)Nc1ccccc1	0	0	0	0
COC(=O)C1=C(c2ccccc2)c2ccccc2S(=O)(=O)N1CC(=O)Nc1ccc(F)c(F)c1	-	?	11µM	-
COC(=O)c1cc2c(C)nn(-c3ccccc3)c2s1	0	0	0	0
COc1cccc(NC(=O)c2oc3ccccc3c2NC(=O)c2ccc(F)c(F)c2)c1	-	0	0	-
COc1cccc(C(=O)NNC2OC(CO)C(O)C2O)c1 (stereo not given)	69.3	?	0	30.8
